# Pf Dd2 growth: qHTS Primary assay for Inhibitors of Plasmodium falciparum Dd2 growth in vitro; P. falciparum Dd2 growth, SYBR Green, 72 h; AID 1347417, 2020; Potency, µM (titrated, usually from 28.9 µM), inactives show at the highest dose activity, negative = inhibition, actives largely listed as inhibitors; hit rate 4.3% among 120,000; active means well fitted inhibition curve with a large enough effect;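 further: plate controls were DMSO vehicle for no effect and reference drug for full effect; nearly all actives have a fitted effect of over 65% in size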
#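 Readout: SYBR Green fluorescence, 485 nm excitation, 535 nm emission, after ~16 h lysis at 37C. Before that, Dd2-infected red cells (2.5% hematocrit) grew 72 h with compound, 29 uM top final concentration.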
# * marks the source's active call; other numbers are inactive results; i = inactive; ! = a repeat was not active; [ ] = dose if it differs, or a comment. The entries come from a sample that favours hits as a whole. Potency means the concentration at half of the fitted maximal effect.
SMILES,Pf Dd2 growth
CCCc1nc(C(=O)N[C@H]2COC[C@H]2Cc2cc(C)no2)cs1,0%
O=C(c1n[nH]c(=O)c2ccccc12)N1CCC(Cc2noc(C3CCOCC3)n2)C1 (stereo not drawn),6%
O=c1[nH]c(C2CCCN(Cc3cccc(Cl)c3)C2)nc2ccc(F)cc12 (stereo not drawn),10µM*!
CC(C)NC(=O)N1CCCC(c2nnc3n2CCNC3)C1 (stereo not drawn),8%
COc1cc(-c2[nH]ncc2CN(CCO)Cc2cccs2)cc(OC)c1OC,-7%
CC1=Nc2cc(C(=O)NC3CCCC3)ccc2Sc2ccc(Br)cc21,7.9µM*
COCCc1noc([C@@H]2CN(Cc3cccc(F)c3)C[C@H]2CO)n1,-4%
O=C1N(Cc2ccccc2)c2ccccc2C12CCN(Cc1cncs1)C2 (stereo not drawn),-11%
CN(C)CCNC(=O)c1nc(-c2ccc(N3CCN(C)CC3)cc2)cc2c1ccn2C,11µM*
Cc1c(Cl)cccc1-n1ncc(C(=O)NC2CCCCC2)c1C1CCN(C(=O)OC(C)(C)C)CC1,i
COc1cccc(-c2nnc(SCC(=O)N(C)C3CCCCC3)o2)c1,0%
CC(C)C(=O)N1CCN(c2nc3c(s2)CC(C(=O)NCCc2cccs2)CC3)CC1 (stereo not drawn),-16%
Cc1ccc(-n2ncc(C(=O)N3CCN(c4cccc(C)c4)C(C)C3)c2C2CCN(C(=O)OC(C)(C)C)CC2)cc1 (stereo not drawn),4.5µM*
COc1ccc(C(=O)/C=C/c2cn(CC(O)CN3CCc4ccccc43)c3ccccc23)cc1OC (stereo not drawn),8.9µM*
Cc1cc(C[C@@H]2COC[C@@H]2NC(=O)c2cnn(-c3ccccc3)c2)on1,2%
COc1ccc(-c2nc3c(c(SCc4cc(C)ccc4C)n2)Cc2c(CO)cnc(C)c2O3)cc1,-8%
COc1ccccc1CCC(=O)Nc1cccn2nc(C(C)C)nc12,10µM*
COc1cc(CN2C[C@@H]3C(=O)N(CCCN4CCCC4=O)C(=O)[C@@H]3C2)cc(OC)c1,14%
COc1ccc(-c2nnc(SCc3cccc(Cl)c3)o2)cc1,44%
CN1CCN(Cc2ccc(Nc3cnc4ccc(N5CCOCC5)nn34)cc2)CC1,-20%[44.1 µM]
CN(Cc1nccs1)c1cc(C2CC(O)C2)ncn1 (stereo not drawn),-4%
CC(C)C[C@@H]1N[C@H](C(=O)N2CCCC2)Cc2c[nH]c3cccc1c23,-18%[44.1 µM]
COc1ccc(-c2c3c(nc4sc(C(=O)Nc5ccc(Cl)cc5)c(N)c24)CC(C)(C)CC3=O)cc1,0.063µM*
Cc1ccc(-c2cc(N3CCCN(C(=O)Cc4ccccc4Cl)CC3)n[nH]2)cc1C,i
Cc1cc(NC(=O)CCS(=O)(=O)c2cc3c4c(c2)CCN4C(=O)CC3)ccc1Br,15%
SMILES,Pf Dd2 growth
COc1cccc(N2C(=O)NC(=NC3CCCC3)C23CCCN(C(=O)c2ccccc2F)C3)c1 (stereo not drawn),13%
Cc1cccnc1CNC(=O)[C@H]1C[C@@H](C(=O)O)N(C)[C@H]1c1cccc(Cl)c1,-11%
Cc1ccccc1CSc1ncc(Cl)c(C(=O)NCc2ccccc2)n1,5%
CN(Cc1nccs1)C(=O)CC(c1ccccc1)c1cccc(Cl)c1 (stereo not drawn),-26%
COc1cccc(CNC(=O)[C@@H]2C[C@@H](O)CN2C2CCN(C(=O)c3ccnn3C)CC2)c1,i
Cc1ccc(NC(=O)C2CCN(S(=O)(=O)c3cccc4nsnc34)CC2)cc1F,-16%
COc1cc(NC(=O)Cn2ccn(Cc3ccccc3OC)c(=O)c2=O)cc(OC)c1,34%
Cc1ccccc1Nc1c(-c2ccsc2)nc2c(C)cccn12,i
C=CCNC(=O)CCc1c(C)nn(-c2ccc(F)cc2)c1Oc1ccccc1F,i
CCOC(=O)c1cccc(NC(c2nnc(-c3ccccc3)o2)c2ccccc2F)c1 (stereo not drawn),i
CCCOc1ccc(CN2CCc3nc(N(C)C)[nH]c(=O)c3CC2)cc1OC,-26%[5.79 µM]
O=C1CC(c2ccccc2)N(C(=O)CNC(=O)CN2CCCC2=O)CCCCCN1 (stereo not drawn),-20%
COc1ccc(-c2ccc3nc(-c4cc(F)cc(F)c4)oc3c2)c(OC)c1OC,4%
COc1ccc(NC(=O)Cn2cc(S(=O)(=O)N3CCN(c4ccccc4F)CC3)c3ccccc3c2=O)cc1Cl,13µM*
O=C(CCCc1ccccc1)N1CCC(Cc2nc(-c3ccc(F)cc3)no2)CC1,-5%
CCNC(=O)N1CCOc2ccc(CN3CCc4ccccc4C3)cc2C1,i
CCCCNc1sc(S(=O)(=O)CC)nc1S(=O)(=O)c1ccc(C)cc1,11µM*
O=C(Cc1ccc(OC(F)(F)F)cc1)Nc1cccn2nc(C3CC3)nc12,-19%
CCc1noc(-c2ccn3c(CNC(=O)c4ccncc4)nnc3c2)n1,-16%
C#CCNC(=O)C[C@@H]1c2nc(NC(=O)c3c(F)cccc3F)sc2C[C@@H]2[C@](C)(CO)[C@H](O)CC[C@]21C,i
CC(C)(C)C(=O)N1CCCC(c2nn(-c3ccccc3)c(=O)[nH]2)C1 (stereo not drawn),i
CCn1nc(CNC(=O)C2CC3(CCNCC3)CN2)c2ccccc21 (stereo not drawn),-5%
CC(=O)N(C1CC1)C1CCOC2(CCN(C(=O)Nc3ccccc3F)CC2)C1 (stereo not drawn),i

# Screens as filed in PubChem.
